MPTP inh: inhibitors of mitochondrial permeability transition pore; AID 602449; actives 1.4% (n = 360,000); inhibition, % at 10 µM; isolated mouse mitochondria, Ca2+ swelling absorbance, 30 min;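 active = inhibition of 50% or more, scaled per plate between neutral and stimulator controls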;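 also: 0% = DMSO wells given calcium and 100% = 1 mM EGTA wells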
rCAG binder: molecules binding r(CAG) RNA repeats; inhibition, % at 3 µM; actives 1.3% (n = 370,000); r(CAG) RNA repeat, TO-PRO-1 dye displacement fluorescence;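 active = inhibition above the plate cutoff, the mean of all test compounds on that plate plus 3 SD, cut at about 35% in these data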;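 also: 0% = DMSO alone and 100% = 100 µM mitoxantrone as full dye displacement; higher means more dye released from RNA so lower well fluorescence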
proKLK7 act: activators of human kallikrein-7 zymogen | actives 0.9% (n = 370,000) | activation, % at 7 µM | purified proKLK7, EDANS-DABCYL substrate fluorescence; 100% is mature enzyme control, 0% vehicle;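 active = activation above the mean of all tested compounds plus 3 SD, computed per campaign excluding outliers beyond control limits, cut at about 13% in these data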
ADAM10 inh: inhibits human ADAM10 | O14672 | recombinant ADAM10, EDANS/DABCYL FRET peptide cleavage, 3 h | inhibition, % at 7 µM | actives 0.62% (n = 370,000) | AID 720582;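 active = inhibition above a per-campaign cutoff equal to the mean of compounds falling between control-based bounds plus 3 SD, cut at about 20% in these data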;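 also: 0% = DMSO wells while the 100% control is not disclosed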
Pemphigus Ab inh: human desmoglein-3 autoantibody binding inhibition; DSG3-coupled beads, scFv-anti-DSG3-GFP binding, flow cytometry; stronger effect = lower value; binding (percent of control), % at 10 µM; actives 0.48% (n = 310,000); AID 588358;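 active = binding more than 3 SD below its plate's average and above zero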;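 also: hits lower antibody fragment binding to DSG3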
ADAM17 inh: inhibits human ADAM17 | P78536 | recombinant ADAM17, EDANS/DABCYL FRET peptide cleavage | inhibition, % at 6.95 µM | actives 0.83% (n = 370,000) | AID 720648;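 active = inhibition above the mean of compounds lying between control limits plus 3 SD, set per campaign, cut at about 8.5% in these data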;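 also: 0% = DMSO-only wells as the low control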
rCAG bind conf: r(CAG) RNA repeat binding, confirmation; TO-PRO-1 dye displacement fluorescence; actives 70% (n = 4,300); shares compounds with rCAG binder; inhibition, % at 3 µM; AID 652065;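 active = inhibition above a per-plate cutoff, the mean inhibition of sample wells plus 3 SD, cut at about 35% in these data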;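 also: loss of TO-PRO-1 fluorescence as compound displaces dye from 1x1 AA loop RNA; 0% = DMSO only wells and 100% = 100 µM mitoxantrone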
DNA CAG counter: DNA CAG dye complex inhibition counter-screen; d(CAG) DNA oligo TO-PRO-1 dye displacement, fluorescence; actives 94% (n = 4,300); inhibition, % at 3 µM; shares compounds with rCAG binder;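 active = inhibition above its plate's cutoff, the mean test-well inhibition plus 3 SD, cut at about 4.8% in these data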;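 also: 0% = DNA dye mix with DMSO and 100% = 100 µM mitoxantrone; hits displace the dye from DNA and so lower well fluorescence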
The depositor's hits bear a star; i = inactive; x = no result given. Rows were chosen to be rich in hits. Some 4.7% of all compounds tested hit in one or more screens of this group.

SMILES	MPTP inh	rCAG binder	proKLK7 act	ADAM10 inh	Pemphigus Ab inh	ADAM17 inh	rCAG bind conf	DNA CAG counter
Cc1ccc(S(=O)(=O)NC(=O)C2(C)CCN2C(=O)CCc2ccc(Cl)cc2Cl)cc1 (centres undefined)	0.1	51.3*	0.2	-7.1	x	-2.8	33.6	6.0*
O=C(C=Cc1ccco1)c1ccc2ccccc2c1	-1.0	38.2*	-1.8	-11.8	88.5	-0.4	16.4	10.0*
Cc1cc2oc(=O)cc(CNc3ccccc3F)c2cc1O	1.6	4.2	0.2	-5.8	99.7	-3.1	x	x
Cc1nc(-c2ccccc2)sc1C(=O)NS(=O)(=O)c1ccc(CN2CCN(c3ccccc3)CC2)cc1	2.0	82.5*	0.2	1.8	x	-1.6	81.0*	45.2*
Clc1cccc(Cc2c(-c3ccccc3)nc3ccc(Br)cn23)c1	4.1	45.5*	-0.7	-1.3	x	4.2	37.7*	9.2*
O=C(NNc1ccc(C(F)(F)F)cc1[N+](=O)[O-])c1ccc(NS(=O)(=O)c2ccc(F)cc2)cc1	-17.1	71.0*	-0.5	16.5	92.2	4.5	60.9*	22.1*
Cc1c(C(=O)NNC(=O)c2ccccc2O)oc2ccc(Br)cc12	0.0	39.8*	-0.1	-15.4	103.6	-7.3	39.0*	21.0*

Source: PubChem
